Consider 20 compounds from PubChem BioAssay (NCI).

The panel holds about 79,000 compounds, 15% with a hit somewhere; the sample as a whole holds those more often. Unmarked numbers belong to inactive results. The source made the active and inactive calls. Rule as the data show it: active = growth inhibition above about 70%; inactive = the rest.

Experiment [1] can be described thus: NCI Yeast Anticancer Drug Screen. Data for the rad50 strain (AID 155).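 Also: 0% = growth of vehicle-only cultures of the same strain.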 Particulars: S. cerevisiae rad50 strain growth inhibition; at 50.0 µM; hits give high values. In outline:
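DNA repair mutant yeast, compound exposure, growth read-out; inhibition is taken relative to vehicle.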

Experiment [2] is described as follows: NCI Yeast Anticancer Drug Screen. Data for the mec2-1 strain (AID 157). The conditions noted are these: S. cerevisiae mec2-1 strain, at 50.0 µM, hits give high values. In outline: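 Each compound was tested on mec2-1 yeast, a strain altered in DNA damage repair or cell cycle control. Growth inhibition is reported relative to vehicle.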
Experiment [3] is described as follows: NCI Yeast Anticancer Drug Screen. Data for the sgs1 mgt1 strain (AID 161).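 Also: 0% = growth of cultures given vehicle only.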 Particulars: S. cerevisiae sgs1 mgt1 strain, at 50.0 µM, hits give high values. Summed up:
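Mutant yeast exposed to compound; growth scored against vehicle-only wells.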

Experiment [4] can be described thus: NCI Yeast Anticancer Drug Screen. Data for the cln2 rad14 strain (AID 165).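 Also: 0% = growth equal to vehicle treated cultures.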 Particulars: S. cerevisiae cln2 rad14 strain, at 50.0 µM, hits give high values. Summed up:
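Test compounds were added to cln2 rad14 yeast cultures; inhibition of growth was then determined by comparison with vehicle treatment.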

Experiment [5] is described as follows: NCI Yeast Anticancer Drug Screen. Data for the bub3 strain (AID 167). Particulars: S. cerevisiae bub3 mutant strain, at 50.0 µM, hits give high values. Summed up:
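In this screen, a yeast mutant lacking normal mitotic checkpoint function is challenged with compound. Relative growth versus vehicle gives the inhibition value.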

Experiment [6] can be described thus: NCI Yeast Anticancer Drug Screen. Data for the mlh1 rad18 strain (AID 175). Particulars: S. cerevisiae mlh1 rad18 strain growth inhibition; at 50.0 µM; hits give high values. Summed up: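 Inhibition values reflect reduced growth of mutant yeast versus vehicle-treated controls following compound exposure; the mutations affect DNA damage repair.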

Turning to `O=c1oc(=O)c2ccccc2c2ccccc12`, the growth inhibition in experiment [1] is -22.9%; in experiment [2], 6.85%; in experiment [3], -0.9%; in experiment [4], -32.1%; in experiment [5], -3.75%; in experiment [6], -5.6%.
As for `CC(=O)Nc1cc(Br)cc2c1-c1ccc(Br)cc1C2`, the growth inhibition is 36.7% in experiment [1]; 14.7% in experiment [2]; 16.2% in experiment [3]; 8.2% in experiment [4]; 5.3% in experiment [5]; 23.4% in experiment [6].
Regarding `COc1ccc(-c2cc(C(=O)O)c3cccc(C)c3n2)cc1`, the growth inhibition in experiment [1] is 35.6%; in experiment [2], -1.7%; in experiment [3], 35%; in experiment [4], 36.1%; in experiment [5], 23.8%; in experiment [6], 47.1%.
For `O=C(CCl)OCCN(CCOC(=O)CCl)Cc1coc2ccccc2c1=O`, the growth inhibition in experiment [1] was -4.35%; in experiment [2], -16.2%; in experiment [3] it was -4.85%; in experiment [4], -23.4%; in experiment [5] it was -1.1%; in experiment [6], -5.65%.
In the case of `CN(C)S(=O)(=O)C(CO)c1ccccc1` (stereo not given), the growth inhibition is 5.75% in experiment [1]; 12.9% in experiment [2]; 6.8% in experiment [3]; 3.15% in experiment [4]; -5.4% in experiment [5]; 10.5% in experiment [6].
In the case of `CC(C)Oc1ccc(C(N)=S)c2ccccc12`, the growth inhibition was -0.55% in experiment [1]; 4.75% in experiment [2]; -0.85% in experiment [3]; -29.1% in experiment [4]; -1% in experiment [5]; 14.1% in experiment [6].
Take `CCCC[P+](CCCC)(CCCC)c1ccccc1`: the growth inhibition is -12.7% in experiment [1]; 12.3% in experiment [2]; -0.05% in experiment [3]; -32.1% in experiment [4]; -8.95% in experiment [5]; -1.4% in experiment [6].
Consider `CCC(C)NC(=O)c1ccccc1` (stereo not given), for which the growth inhibition was 16.8% in experiment [1]; 17.7% in experiment [2]; 7.8% in experiment [3]; -34.5% in experiment [4]; 1.75% in experiment [5]; 15.3% in experiment [6].
With `Clc1ccc(-c2onc3ccc(Br)cc23)cc1`, the growth inhibition was -6.65% in experiment [1]; -12.3% in experiment [2]; -1.15% in experiment [3]; -17.9% in experiment [4]; -0.75% in experiment [5]; 8.5% in experiment [6].
For the compound `N#Cc1ccc(NN=NCCCCCCl)cc1`, the growth inhibition is 22.7% in experiment [1]; -3.2% in experiment [2]; 1.25% in experiment [3]; 8.5% in experiment [4]; 15.8% in experiment [5]; 1.55% in experiment [6].
`Cc1cc([N+](=O)[O-])ccc1NC(=O)C(Br)C(Br)C(=O)O` (stereo not given): the growth inhibition in experiment [1] was 31.1%; in experiment [2] it was 64.5%; in experiment [3] it was 75.9% (active); in experiment [4] it was 15.8%; in experiment [5], 75.8% (active); in experiment [6], 49.1%.
On to `COc1ccc(NC(=O)CC#N)cc1`, for which the growth inhibition was 7.9% in experiment [1]; 1.6% in experiment [2]; 15.8% in experiment [3]; 6.1% in experiment [4]; -3.25% in experiment [5]; 3.75% in experiment [6].
For `CCN(CC)CCCNc1cccc2nc(Cl)ccc12`, the growth inhibition in experiment [1] is 12.1%; in experiment [2], 18.6%; in experiment [3], 37.2%; in experiment [4], 24.5%; in experiment [5] it was 2.65%; in experiment [6], 9.25%.
For `N#CCCOCC(OCCC#N)C(OCCC#N)C(OCCC#N)C(COCCC#N)OCCC#N` (stereo not given), the growth inhibition in experiment [1] was -9.85%; in experiment [2] it was -14.6%; in experiment [3], -13.2%; in experiment [4], 6.15%; in experiment [5], 6.8%; in experiment [6], -13.2%.
In the case of `O=C1CC(O)(c2ccccc2)C(c2ccccc2)=C1c1ccccc1` (stereo not given), the growth inhibition in experiment [1] was 29.8%; in experiment [2] it was 21.4%; in experiment [3] it was 14.3%; in experiment [4] it was 32.7%; in experiment [5], -2.15%; in experiment [6], 36.8%.
Consider `CCCCCOC(=O)c1c(Cl)c(Cl)c(C(=O)OCCCCC)c(Cl)c1Cl`, for which the growth inhibition is -18.2% in experiment [1]; -39% in experiment [2]; 0.85% in experiment [3]; -6.85% in experiment [4]; -6.5% in experiment [5]; -9% in experiment [6].
As for `COc1cc(NCCCCCCN(C)C)c2ncccc2c1`, the growth inhibition was -17.4% in experiment [1]; -21.2% in experiment [2]; -3.1% in experiment [3]; -19.4% in experiment [4]; 5.8% in experiment [5]; -14.8% in experiment [6].
On to `C=C1C(=O)C=C2C=C3C(=O)C(C)(C)C[C@]3(O)C12C` (stereo not given in full), for which the growth inhibition in experiment [1] was 84.3% (active); in experiment [2] it was 92% (active); in experiment [3] it was 89% (active); in experiment [4] it was 82.5% (active); in experiment [5], 86.2% (active); in experiment [6], -21.7%.
As to `CC(=O)N1c2ccccc2C2=NN(C)C(=N)SC21` (stereo not given), the growth inhibition in experiment [1] was -27.6%; in experiment [2], -5.7%; in experiment [3], -27.3%; in experiment [4], -7.65%; in experiment [5], -5.2%; in experiment [6], 1.65%.
Take `CC1CSC(C)C(=O)N1` (stereo not given): the growth inhibition was -11.2% in experiment [1]; -3.65% in experiment [2]; -5.75% in experiment [3]; 7.55% in experiment [4]; 15.8% in experiment [5]; 2% in experiment [6].
